Bioassay records deposited in PubChem BioAssay by Broad Institute.
miR122 inh: activators of miR-122 sensor in Huh7 cells; activation, % at 12.5 µM; actives 0.14% (n = 340,000); Huh7 psiCHECK-miR122 Renilla luciferase sensor, 48 h;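 active means mean activation of 30% or more, with every replicate also reaching 30%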;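 further: 0% = median of neutral control wells and 100% = median of positive control wells; higher luciferase signal means stronger suppression of miR-122 activity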
* marks the source's active call; other numbers are inactive results. Many of the other results were omitted from the sample, so hits are more common in it than they were.

SMILES	miR122 inh
COc1cccc(-n2nnnc2S(C)(=O)=O)c1	48*
Cc1ccc(-c2ccc3c(c2)O[C@H](CN(C)Cc2ccc(F)cc2)[C@@H](C)CN([C@H](C)CO)S3(=O)=O)cc1	-98
C[C@H]1CN([C@@H](C)CO)C(=O)c2cc(C#CCc3ccccc3)cnc2O[C@@H]1CN(C)C(=O)C1CCCCC1	-1
C[C@H]1CN([C@@H](C)CO)S(=O)(=O)c2ccc(C#Cc3cccnc3)cc2O[C@@H]1CN(C)CC1CCOCC1	-3
O=C(Cc1ccccc1)N1C[C@H]2[C@@H](c3ccccc31)[C@@H](CO)N2C(=O)C1CCCCC1	-200
Cc1ccc(S(=O)(=O)N(C)C[C@H]2Oc3cc(C#CC4CCCC4)ccc3S(=O)(=O)N([C@@H](C)CO)C[C@H]2C)cc1	-61
CC(C)CC#Cc1cnc2c(c1)C(=O)N([C@H](C)CO)C[C@@H](C)[C@H](CN(C)Cc1ccc(F)cc1)O2	-5
COc1ccc(S(=O)(=O)N(C)C[C@@H]2Oc3cc(-c4ccccc4OC)ccc3S(=O)(=O)N([C@@H](C)CO)C[C@@H]2C)cc1	1
CCC(=O)Nc1ccc2c(c1)OC[C@@H](C)N(C(=O)CN1CCOCC1)C[C@@H](C)[C@@H](OC)CN(C)C2=O	-15
C[C@@H]1CN([C@@H](C)CO)C(=O)c2cc(-c3cccc(C#N)c3)cnc2O[C@H]1CN(C)C(=O)C1CCCCC1	2
O=C(C1CC1)N1C[C@H]2[C@@H](c3ccccc31)[C@H](CO)N2C(=O)c1ccccc1F	33*
COc1ccc(C#Cc2ccc3c(c2)O[C@@H](CN(C)C(=O)NC2CCCCC2)[C@@H](C)CN([C@@H](C)CO)S3(=O)=O)cc1	-13
COc1ccccc1C#Cc1ccc2c(c1)O[C@@H](CN(C)Cc1cncnc1)[C@H](C)CN([C@H](C)CO)S2(=O)=O	-37
C[C@H](CO)N1C[C@H](C)[C@@H](CN(C)Cc2ccc3c(c2)OCO3)Oc2c(NC(=O)C3CC3)cccc2C1=O	-92
CO[C@@H]1CN(C)C(=O)c2cc(NC(=O)NC(C)C)ccc2OC[C@H](C)N(C(=O)NC(C)C)C[C@@H]1C	-3
CCNC(=O)CCC(=O)Nc1cc(Cl)ccc1C	36*
COc1ccc(S(=O)(=O)N(C)C[C@@H]2Oc3ncc(-c4cccc(F)c4)cc3C(=O)N([C@H](C)CO)C[C@@H]2C)cc1	-6
C[C@@H]1CN([C@@H](C)CO)S(=O)(=O)c2ccc(/C=C/c3ccccc3)cc2O[C@H]1CN(C)C(=O)Nc1cccc(F)c1	-9
Cc1c(Cl)sn(-c2ccc(Cl)cc2)c1=O	70*
CCC(=O)N1C[C@H](C)[C@H](OC)CN(C)C(=O)c2ccc(NC(=O)C3CCCCC3)cc2OC[C@@H]1C	1
CCCCCOC(=O)c1[nH]c2c(c1C)C(=O)CC(c1ccco1)C2 (stereo not drawn)	-121
O=c1c2c3c(sc2nc2n1CCC2)CCCC3	32*
C[C@@H]1CN([C@@H](C)CO)C(=O)c2cc(-c3ccccc3)cnc2O[C@H]1CN(C)C(=O)Nc1ccc2c(c1)OCO2	-8
CCC(=O)Nc1ccc2c(c1)OC[C@H](C)NC[C@H](C)[C@H](OC)CN(C)C2=O	-1
C/C=C/c1cnc2c(c1)C(=O)N([C@H](C)CO)C[C@@H](C)[C@@H](CN(C)S(=O)(=O)c1ccc(C)cc1)O2	4
SMILES	miR122 inh
CCC(=O)N(C)C[C@H]1Oc2cc(C#C[C@H](C)O)ccc2S(=O)(=O)N([C@@H](C)CO)C[C@H]1C	7
O=S(=O)(Nc1cccc2ncccc12)c1cccs1	-234
C[C@H]1CN([C@@H](C)CO)C(=O)c2cccc(NC(=O)NC3CCCCC3)c2O[C@@H]1CN(C)Cc1ccc(C(F)(F)F)cc1	-121
CC(=O)N(C[C@@H]1N[C@@H](CO)[C@H]1c1ccc(-c2ccccc2)cc1)C(C)C	67*
COc1ccccc1CNS(=O)(=O)c1ccc(-c2cc(C)no2)cc1	-95
Cc1ccc(-c2cnc3c(c2)C(=O)N([C@@H](C)CO)C[C@@H](C)[C@H](CN(C)C(=O)c2ccncc2)O3)cc1	1
CC(C)C(=O)NC(c1cccc([N+](=O)[O-])c1)c1ccc2cccnc2c1O (stereo not drawn)	41*
C[C@H](CO)N1C[C@H](C)[C@H](CN(C)Cc2cncnc2)Oc2ncc(C#Cc3ccccn3)cc2C1=O	-3
Cc1ccc(-n2ncc(C(=O)Nc3cc(Cl)ccc3C)c2C2CCNCC2)cc1C	36*
C[C@@H]1CN([C@@H](C)CO)C(=O)c2cccc(NC(=O)Nc3ccccc3)c2O[C@H]1CN(C)Cc1ccc(C(F)(F)F)cc1	-115
C[C@@H]1CN([C@@H](C)CO)C(=O)c2cccc(NC(=O)Nc3ccc(F)cc3)c2O[C@H]1CN(C)Cc1ccc(C(F)(F)F)cc1	-91
CC(=O)N(C)C[C@@H]1Oc2cc(C#C[C@@H](C)O)ccc2S(=O)(=O)N([C@H](C)CO)C[C@@H]1C	4
